Measurements published in PubChem BioAssay (NCATS).
Several values for one entry are separate records, joined by “and”; a condition that tells them apart may be missing. Equal values may be shown once. Results filed as inconclusive are left out. A number with no mark means an inactive call. Unless noted, the call rests on the fitted dose curve; in most records, active means well fitted cell-killing curve with a large enough effect; inconclusive means small, poorly fitted or top-dose-only effect; inactive means flat fitted curve, though single readings scatter.

tested on: not listed separately; assay: Cell Viability - Mesenchymal (AID 546); details: mesenchymal cells viability, qHTS; activity change, negative = cytotoxicity: at 91.7 µM (top of the series);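 further: cells exposed to compound for 40 hours before reading; 0% = DMSO only and -100% = 100 µM tamoxifen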
How it was run: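 Human kidney mesenchymal cells from normal renal glomeruli, 1000 cells/well, rested 5 hr at 37 °C, then treated 40 hr at 37 °C in complete medium. Cellular ATP read by CellTiter-Glo luminescence; AC50 from Hill-equation fits.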

SMILES | activity change, negative = cytotoxicity
CCCN(CCC)C(=O)SCC | 5.65%
CCC(O)OC(O)CC (centres undefined) | 7.91% and -0.346%
Cc1cccc([N+](=O)[O-])c1C | 1.97%
CCCCCCCCO | -3.19%
O=[N+]([O-])c1cccc(Cl)c1Cl | 4.81%
Clc1cc(Cl)c(Cl)cc1Cl | 9.51%
Clc1cc(Cl)c(Cl)c(Cl)c1Cl | -0.0158%
c1ccc2c(c1)[nH]c1ccccc12 | -7.62%
OCCNCCO | 11.5%
CCC(C)c1ccccc1O (centres undefined) | 1.63% and 2.6%
CC1=CC(C)(C)Nc2ccccc21 | 16.2% and 9.84%

molecular target: 3',5'-cyclic-AMP phosphodiesterase 4B (Homo sapiens) (UniProt Q07343); assay: qHTS Assay for Inhibitors of PDE-IV (AID 607; active means well fitted activation curve with a large enough effect in the main read-out, with a control signal flat, not every such curve was filed as active; further: % of control where 0% means no effect); details: HEK293 ACTOne CNG channel cells, membrane potential fluorescence; series mostly up to 22.9 µM; activation (PDE inhibition): at the top concentration
Sequence (Q07343 whole entry, looked up): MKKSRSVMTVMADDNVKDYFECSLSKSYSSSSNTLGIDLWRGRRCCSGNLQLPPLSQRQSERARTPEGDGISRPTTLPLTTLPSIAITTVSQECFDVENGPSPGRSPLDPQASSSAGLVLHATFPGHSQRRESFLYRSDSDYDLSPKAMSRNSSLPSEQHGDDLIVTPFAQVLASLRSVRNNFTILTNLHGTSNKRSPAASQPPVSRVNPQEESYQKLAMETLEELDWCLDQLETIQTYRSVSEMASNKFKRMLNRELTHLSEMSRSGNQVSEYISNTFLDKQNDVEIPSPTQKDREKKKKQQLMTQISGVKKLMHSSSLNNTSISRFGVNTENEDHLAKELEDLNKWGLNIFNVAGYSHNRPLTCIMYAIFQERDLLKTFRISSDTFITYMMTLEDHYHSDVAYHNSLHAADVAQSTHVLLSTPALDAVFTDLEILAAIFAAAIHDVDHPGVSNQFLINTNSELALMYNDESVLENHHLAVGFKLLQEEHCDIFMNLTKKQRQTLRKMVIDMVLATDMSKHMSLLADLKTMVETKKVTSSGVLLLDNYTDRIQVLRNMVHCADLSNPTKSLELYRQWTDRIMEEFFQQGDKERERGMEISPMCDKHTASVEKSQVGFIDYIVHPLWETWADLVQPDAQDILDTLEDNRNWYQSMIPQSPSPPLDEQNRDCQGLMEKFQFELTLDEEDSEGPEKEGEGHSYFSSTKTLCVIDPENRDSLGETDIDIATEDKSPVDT
How it was run: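 Cell-based read-out of cAMP via a modified cyclic nucleotide-gated channel and membrane potential dye (535/590 nm) in HEK293 cells expressing PDE4 endogenously. Compounds tested up to 22.9 uM final; 100 uM RO 20-1724 reference.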

SMILES | activation (PDE inhibition) [%]
CCNc1ncc2ncc(=O)n(Cc3ccc(F)cc3)c2n1 | 17.1
COc1ccc2[nH]cc(CCNc3ncncc3-c3ccccc3C(F)(F)F)c2c1 | -26.7
COCCn1c(=O)c(-c2cccc(C#N)c2)nc2cnc(Oc3cccc(Cl)c3)nc21 | -2.1
